Only a selection was taken, and hits are over-represented in it overall.
ST2 inh – IL1RL1 inhibition; Q01638; AlphaLISA ST2-Fc/biotin-IL-33 interaction, 1 h; inhibition, % for hits at 17 µM; 78,000 tested, 2.3% active; AID 1259354; in the data active means inhibition above about 30%
Target sequence (Q01638 whole entry, looked up): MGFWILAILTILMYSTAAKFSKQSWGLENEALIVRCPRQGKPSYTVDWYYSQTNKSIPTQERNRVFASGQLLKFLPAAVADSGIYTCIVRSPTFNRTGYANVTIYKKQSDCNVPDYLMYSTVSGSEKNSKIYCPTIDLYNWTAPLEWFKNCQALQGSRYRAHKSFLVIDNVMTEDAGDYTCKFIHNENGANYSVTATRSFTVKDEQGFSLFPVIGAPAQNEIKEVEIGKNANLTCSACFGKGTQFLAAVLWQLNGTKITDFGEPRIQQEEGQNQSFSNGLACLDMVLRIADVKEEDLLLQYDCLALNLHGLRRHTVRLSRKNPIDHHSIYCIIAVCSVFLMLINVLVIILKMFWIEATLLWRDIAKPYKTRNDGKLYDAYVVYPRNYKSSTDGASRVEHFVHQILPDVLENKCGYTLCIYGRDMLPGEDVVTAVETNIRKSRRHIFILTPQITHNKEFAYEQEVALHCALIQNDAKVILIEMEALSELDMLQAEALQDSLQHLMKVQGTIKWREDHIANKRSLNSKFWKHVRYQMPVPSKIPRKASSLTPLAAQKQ
Active calls of the source: *; i = inactive; ! = not confirmed by another sample.

SMILES | ST2 inh
CCN(CCn1cccn1)C(=O)CC1C(=O)NCCN1Cc1cccs1 (stereo not given) | i
Cc1cnc(C)c(N2CCN(Cc3ccc(C#CC(C)(C)O)s3)CC2)n1 | i
Cn1c(=O)[nH]c(=O)c2c1nc(CN1CCN(Cc3ccccc3)CC1)n2Cc1ccc(Cl)cc1 | i
C=C(C)COc1ccccc1C(=O)NC(C)c1nc(-c2cccnc2)no1 (stereo not given) | i
Cc1cccc(C)c1NC(=O)COc1ccc(Cl)cc1 | i
CCCN1CCN(C(=O)CN2C(=O)C(CC)Oc3ccc(C)cc32)CC1 (stereo not given) | i
CCC(C)NC(=O)CSc1cc(=O)n(C)c2cc(Cl)ccc12 (stereo not given) | i
CC(=O)NC(c1ccc(Cl)cc1Cl)c1ccc2cccnc2c1O (stereo not given) | i
CCOc1ccc(N=c2scc(-c3ccc(C)cc3)n2C)cc1 | 43.0%*
O=C(NCc1ccc(F)cc1)c1cc(-c2ccc(Cl)cc2)on1 | i
COc1ccc(NC(=O)c2sc3ccccc3c2Cl)cc1Cl | i
COc1cc(NC2OC(=O)c3ccccc32)c(OC)cc1Cl (stereo not given) | i
COc1ccccc1-n1c(SCC(=O)Nc2ccccc2)nc2c(c1=O)SCC2 | 35.0%*!
COC(=O)c1ccc(C2C(C(=O)Nc3ccc(C)cc3C)=C(C)Nc3nnnn32)cc1 (stereo not given) | i
COc1cccc(C2CC(c3ccc(Br)cc3)=NN2C(=O)CCCC(=O)O)c1OC (stereo not given) | i
CC(C)c1ccc(/C=C2\Sc3ccccc3C2=O)cc1[N+](=O)[O-] | i
O=c1[nH]c(CN2CCOCC2)nc2c1C1(CCCC1)Cc1ccccc1-2 | i
CCSc1nnc2c(n1)OC(c1ccc([N+](=O)[O-])o1)Nc1ccccc1-2 (stereo not given) | i
O=C(Nc1ccccc1Cl)c1cc2ccccc2oc1=O | i
Cc1nc2sc(C(N)=O)c(N)c2c(C)c1C | i
N#Cc1c([N+](=O)[O-])cc([N+](=O)[O-])cc1S(=O)(=O)Cc1ccccc1 | i
Cc1cccc(C)c1-c1c(-c2ccccc2)ncn1CCC(=O)N1CCCC1 | i
CC(Oc1ccccc1)C(=O)Nc1cccc(Cl)c1 (stereo not given) | i
N#CC1=C2SCN(Cc3ccccc3)CN2C(=O)CC1c1c(F)cccc1Cl (stereo not given) | i
Cc1[nH]cnc1CN(C)CC(C)N1CCOCC1 (stereo not given) | i
SMILES | ST2 inh
O=C(O)CCC(=O)Nc1ccc(I)cc1 | i
CN=C(NS(=O)(=O)c1cc(C)ccc1C)c1ccccc1 | i
CN(C)CCCNC(=O)c1ccc2c(c1)N(Cc1ccccc1)C(=O)CS2 | i
COc1cccc2cc(-c3nc(-c4ccc(Br)cc4)cs3)c(=O)oc12 | i
Cc1ccc(C2C(C#N)=C(N)Oc3c2sc2ccccc32)o1 (stereo not given) | 39.0%*
CC1(C)CC2CC(C)(CN2C(=O)/C(=C\c2ccco2)NC(=O)c2ccc(Cl)cc2)C1 (stereo not given) | i
OCCn1c(-c2ccc(Cl)c(Cl)c2)csc1=Nc1ccccc1 | 48.0%*
CCOc1ccc(C(=O)Nc2cccc(OCc3cc(=O)n4cc(Cl)ccc4n3)c2)cc1 | 31.0%*
COCCn1cc(C(=O)N2CCN(c3ccc(F)cc3)CC2)c2c3ccccc3n(C)c2c1=O | i
CN1CCN(Cc2ccc(OCc3ccccc3)cc2)CC1 | i
COc1ccc2c(c1)CCC1C2CC[C@@]2(C)C1CC[C@@H]2NCCCCCCN1C(=O)C=CC1=O (stereo not given in full) | 46.0%*
O=C(c1ccc(F)c(S(=O)(=O)N2CCOCC2)c1)N1c2ccccc2Sc2ccccc21 | i
CCS(=O)(=O)N1CCCC(C(=O)NCCN2CCCC2)C1 (stereo not given) | i
O=C1NC(=O)/C(=C\c2ccc(-c3ccc(Cl)c([N+](=O)[O-])c3)o2)S1 | 69.0%*
CC(C)CCN1CC(C(=O)NCc2cccnc2)CC1=O (stereo not given) | i
COc1cccc(C2CCN2C(=O)CC(=O)Nc2ccc(C)cc2)c1 (stereo not given) | 31.0%*
O=C(O)C1CC=CCC1C(=O)Nc1ccc2c(c1)OCO2 (stereo not given) | i
Nc1nonc1-c1noc(COc2ccc(Cl)cc2Cl)n1 | i
CC1(C)CC(=O)C(C(C2=C(O)CC(C)(C)CC2=O)c2ccc([N+](=O)[O-])s2)C(=O)C1 (stereo not given) | 30.0%*
CCOC(=O)c1c(NC(=O)c2sc3ccccc3c2Cl)sc2c1CCN(C)C2 | 38.0%*
CCOc1ccc(-c2csc(=Nc3ccccc3)n2CCN2CCOCC2)cc1 | i
Cc1cccc(-c2nc(CN3CCCCC3)c(C)o2)c1 | i
CC(C)CNC(=O)C(=O)Nc1ccc(Br)cc1 | i
Cc1cccnc1CC(C)NC(=O)c1coc(COc2cccc(F)c2)n1 (stereo not given) | i
CCc1c(O)nc(SCC(=O)N(CC)CC)n(C2CCCCC2)c1=O | i
SMILES | ST2 inh
CCCCc1ncc(CN2CCC3(CC2)C(=O)NCCN3C)[nH]1 | i
Cc1ccc(COc2ccc(/C=C3\SC(=O)N(CC(=O)N4CCOCC4)C3=O)cc2)cc1 | i
N#Cc1cc2c(=O)n3ccccc3nc2n(CCCn2ccnc2)c1=N | 31.0%*
COc1cc(C2Oc3nc(SC)nnc3-c3ccccc3N2C(C)=O)cc(OC)c1OC (stereo not given) | i
COc1ccc(C2CC(c3cccs3)=NN2C(=O)CSc2c[nH]c3ccccc23)cc1 (stereo not given) | i
COc1cc2c(cc1OC)C(C(=O)N1CCOCC1)C(c1ccc(SC)cc1)N(C)C2=O (stereo not given) | i
Cc1ccc(N=Cc2nc(-c3ccccc3F)oc2O)c(C)c1 | 33.0%*
CN(C)c1ccc(CNc2ccc3c(c2)ncn3C(C)(C)C)cc1 | 33.0%*
CCc1ccc(N2C(=O)c3ccccc3NC2c2cccc([N+](=O)[O-])c2)cc1 (stereo not given) | i
COc1ccccc1NC(=O)CN(c1ccc(Cl)cc1)S(C)(=O)=O | i
Cc1ccc(CNC(=O)c2cc(-c3ccc(Cl)s3)nc3ccccc23)o1 | i
CCc1ccc2c(c1)C1(NN=C(c3ccc(C)cc3)S1)C(=O)N2 (stereo not given) | 45.0%*
COc1ccc(Br)c(C2Oc3nc(SC)nnc3-c3ccccc3N2C(C)=O)c1 (stereo not given) | i
O=C1NC(=Nc2ccccc2)c2c1cccc2[N+](=O)[O-] | i
O=C(Nc1ccccc1)C(=O)NC1CCCC1 | i
CCOc1ccccc1CN1CCN(Cc2ccc3c(c2)OCO3)CC1 | i
COc1cc(/C=C2\SC(c3ccccc3)=NC2=O)cc(Br)c1O | 40.0%*
CCOc1ccc2nc(C)cc(Nc3cccc(Cl)c3)c2c1 | i
CCOC(=O)c1c(N)n(-c2ccc(C)cc2C)c2nc3ccccc3nc12 | i
COc1cccc(NC(=O)CN(c2ccc(Cl)c(Cl)c2)S(C)(=O)=O)c1 | 96.0%*
CCN(CC)c1ccc(C=C2C(=O)OC(C)(C(C)(C)C)OC2=O)cc1 (stereo not given) | 43.0%*
N#Cc1c(-n2cccc2C=O)sc2c1CCCC2 | i
O=C(NCc1ccc(F)cc1)c1ccc(NC2=NC3CS(=O)(=O)CC3S2)cc1 (stereo not given) | i
CCC(C(=O)Nc1ccc(Nc2nc(C)cc(Nc3ccc(C)cc3)n2)cc1)c1ccccc1 (stereo not given) | 36.0%*
Cc1ccc(S(=O)(=O)Nc2c(-c3ccccc3)c3cc(Br)ccc3[nH]c2=O)cc1 | i
SMILES | ST2 inh
O=C(CCOc1ccccc1)NC1CC(=O)N(Cc2cccc(F)c2)C1 (stereo not given) | i
CCn1cnc2cc(NCc3ccccc3OC)ccc21 | i
COc1ccccc1C(=O)C1CCCN(C(=O)Nc2cccc(SC)c2)C1 (stereo not given) | i
C=CCOc1ccc(/C=C2\C(=O)NN(c3cccc(Br)c3)C2=O)cc1OC | 34.0%*
CN1C(=O)S/C(=C/c2ccccc2OCc2ccc(C(=O)O)cc2)C1=O | i
Cc1ncc(-c2ccc(F)cc2)c(C2CCCN(C(=O)Cc3ccc(N4CCNC4=O)cc3)C2)n1 (stereo not given) | i
COc1cccc(OCC(=O)Nc2cc(N3CCCS3(=O)=O)ccc2OC)c1 | i

Screening results: PubChem BioAssay, Paczesny and Yang Labs, IUPUI and University of Michigan
